The values below come from PubChem BioAssay (NCI).

The panel holds about 83,000 compounds, 20% with a hit somewhere; the sample as a whole holds those more often.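 Cell lines were cultured in 96-well plates, exposed to a single compound concentration, and assessed for percent growth 48 hours later.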 Calls of active or inactive are those of the source. The calls were made as follows: active = growth percent below 10; inactive = the rest.

This experiment concerns EKVX NSCLC. The experiment in a line: NCI-60 one-dose screen, 48 h (100 = growth as untreated, 0 = no growth, -100 = all killed). Particulars: 10 µM unless noted.
Take `CC(=O)OC[C@]12CC[C@@H]([C@@H](C)c3nnc(-c4ccncc4)o3)[C@@H]1[C@H]1CC[C@@H]3[C@@]4(C)CC[C@H](OC(C)=O)C(C)(C)[C@@H]4CC[C@@]3(C)[C@]1(C)CC2`: the growth is 69.3% (inactive). Take `CN(Cc1ccccc1)c1nc(Cl)c(C2CC(c3ccccc3)=NN2c2ccccc2)s1` (stereo not given): the growth was 85.3% (inactive). Consider `CSc1nc(C)c([N+](=O)[O-])c(N)n1`, for which the growth is 102% (inactive). Turning to `CN1CCN(Cc2ccc(NC(=O)c3cncc(C#Cc4cnc(N)c5ccc(F)cc45)c3)cc2C(F)(F)F)CC1`, the growth was 42% (inactive). `CN1CCN(C(=O)[C@@]2(C)CC[C@]3(C)CC[C@]4(C)C(=CC[C@@H]5[C@@]6(C)CCC(=O)NC(C)(C)[C@@H]6CC[C@]54C)[C@@H]3C2)CC1`: the growth was 79.6% (inactive). `COc1ccc(/C=C2\CN(C(=O)C(Cl)Cl)C/C(=C\c3ccc(OC)cc3)C2=O)cc1`: the growth was 14.5% (inactive). `O=C(NNc1cnccn1)c1nc2cc(F)ccc2n2cccc12`: the growth is 17.9% (inactive). Take `COc1cc(/C=C2\CN(S(=O)(=O)c3ccccc3)C/C(=C\c3cc(CN4CCCCC4)c(O)c(OC)c3)C2=O)cc(CN2CCCCC2)c1O`: the growth is -36.4% (active).

In the case of `COc1ccc(/C=C/C(c2cc(OC)c(OC)c(OC)c2)n2ccnc2)cc1O` (stereo not given), the growth is 81.2% (inactive). For the compound `C/C=C(/C)n1cnc2c(Nc3ccccn3)nc(Cl)nc21`, the growth is 96.9% (inactive).

Regarding `Oc1ccc(/C=C/c2ccc(O)cc2)cc1`, the growth was 76.5% (inactive). For the compound `C#CCOc1cccc(-c2ncnc3cc(NC(=O)C=C)ccc23)c1`, the growth was 72.2% (inactive). Consider `CCOC(=O)c1nn(CC(O)c2ccccc2)c(NC(=O)Nc2cccc(F)c2)c1C` (stereo not given), for which the growth is 101% (inactive). For `O=C(N/N=C\c1ccccc1S(=O)(=O)O)N/N=C/c1ccccc1S(=O)(=O)O`, the growth is 102% (inactive). For `CC[C@]12C=CCN3CC[C@@]4(c5ccc(OC)cc5N(C)[C@H]4[C@@](O)(C(=O)OC)[C@@H]1OC(=O)CCC[P+](c1ccccc1)(c1ccccc1)c1ccccc1)[C@@H]32`, the growth is 10.3% (inactive). For `CCCn1nc(C(=O)N(C)Cc2ccccc2)c2c1CCC(N1CCc3ccccc31)C2` (stereo not given), the growth is 95.2% (inactive).

Take `C=C1C(=O)O[C@H]2[C@H]1CC/C(COC(=O)/C=C\C(=O)NCc1ccc(Cn3c(=O)sn(CCCl)c3=O)cc1)=C\CC[C@@]1(C)O[C@@H]21`: the growth was 86.2% (inactive). Consider `COC(=O)c1ccc(NC(=O)Nc2ccc(C(=O)OC)cc2)cc1`, for which the growth was 118% (inactive).

Turning to `O=C(O)c1cn(C2CC2)c2cc(N3CCN(C(=O)Nc4nc(-c5ccc(Br)cc5)cs4)CC3)c(F)cc2c1=O`, the growth is 24.5% (inactive). For the compound `NC(=O)c1c(NC(=O)c2cccc(C(F)(F)F)c2)sc2c1CCC(=O)C2`, the growth was 9.15% (active). Turning to `CC1=C(C(=O)Nc2ccccc2)C(c2ccc3c(c2)OCO3)NC(=S)N1` (stereo not given), the growth is 107% (inactive). Regarding `NS(=O)(=O)c1ccc(-c2cc(-c3nnc(SCC(=O)Nc4ccc(C(=O)/C=C/c5ccc(Cl)cc5)cc4)n3-c3ccccc3)c3ccccc3n2)cc1`, the growth is 96.2% (inactive). With `COC(=O)c1cc(Br)ccc1O`, the growth was 113% (inactive). For the compound `C=C1C(=O)O[C@H]2[C@H]1CC/C(COC(=O)/C=C/C(=O)OC/C1=C/CC[C@@]3(C)O[C@H]3[C@H]3OC(=O)C(=C)[C@@H]3CC1)=C\CC[C@@]1(C)O[C@@H]21`, the growth was 88.2% (inactive).

On to `CNC1=CC(=O)c2c(C(=O)OC)c(C)[n+]([O-])c(C)c2C1=O`, for which the growth is 84% (inactive). With `O=C(Nc1ncccc1OCc1ccccc1)NC1CCCCCC1` the figure was 88.2% (inactive). As for `O=C1/C(=C\c2cccc3nccnc23)SC(=S)N1CCc1ccc(O)cc1`, the growth is 100% (inactive). As to `O=C1/C=C/[C@@H](O)[C@@H]2C[C@@H](O)C[C@H]2/C=C/CCC[C@@H](O)CCO1`, the growth was 82% (inactive). Take `Cc1ccc(CNc2c3ccccc3nc3ccccc23)cc1`: the growth is 37.9% (inactive). For `Cc1ccnc(Nc2ccc([N+](=O)[O-])c(NCCN3CCOCC3)n2)c1`, the growth is 96.4% (inactive). For `CSc1nn2c(-c3ccc4ccccc4c3)ccnc2c1C#N`, the growth was 33.5% (inactive).

As for `COc1cc2nc3sc(C(=O)Nc4ccc(C(=O)OC(C)C)cc4)c(C(=O)Nc4ccc(Cl)cc4C)n3c(=O)c2cc1OC`, the growth was 77.2% (inactive). Turning to `COC(=O)/C=C1/SC(=Nc2ccc([N+](=O)[O-])cc2)N(CCc2c[nH]c3ccc(O)cc23)C1=O`, the growth was 64.7% (inactive). `O=S1(=O)C=C(c2ccccc2)C(c2ccccc2)=C1`: the growth is 90.1% (inactive). Turning to `O=C(O)COc1ccc(Cl)c(Cl)c1`, the growth was 104% (inactive). In the case of `O=C1/C(=C/c2ccccn2)NC(=S)N1c1ccccc1Cl`, the growth is 75% (inactive). As for `CCS/C(Nc1ccccc1)=C(\C#N)C(=O)Nc1ccc(OC)cc1`, the growth is 52.4% (inactive). For the compound `COc1ccc(C(=O)N2c3ccccc3Sc3ccccc32)c(C(F)(F)F)c1`, the growth is 45.6% (inactive). For `Cc1ccc(-c2csc(NC(=O)c3ccccc3CN3C(=O)c4ccccc4C3=O)n2)cc1`, the growth was 93.6% (inactive).

Consider `CNC(=O)c1cc(Oc2cccc3nc(NC(=O)Nc4cc(C(F)(F)F)ccc4Cl)ccc23)ccn1`, for which the growth was 99.5% (inactive).
